Rows were chosen to be rich in hits. Some 8% of all compounds tested hit in one or more screens of this group.
MCF10A rerep – inducers of DNA re-replication in MCF 10A breast cells | 350,000 tested, 2.9% active | MCF 10A DNA re-replication, Hoechst nuclear intensity, 48 h | Potency, µM (titrated, usually from 46.1 µM), for the others: at the highest dose activity, positive = re-replication, hits mostly activators; note: % of control where 0% means no effect; nearly all actives have a fitted effect of over 50% in size
SW480 rereplic – induces DNA re-replication in SW480 colon adenocarcinoma cells; SW480 DNA re-replication, Hoechst DNA content imaging, 48 h; Potency, µM (series often up to 46.1 µM), inactives show at the top dose re-replication activation, usual class: activators; 340,000 tested, 1.8% active; AID 624297; note: % of control where 0% means no effect; nearly all actives have a fitted effect of over 55% in size
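Image-based DNA-content assay: after two days of treatment, nuclei were labelled with the DNA dye Hoechst and imaged, and hits were compounds raising the count of nuclei showing high fluorescence intensity.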
KB-3-1 tox – KB-3-1 parental cell cytotoxicity; KB-3-1 viability, CellTiter-Glo ATP luminescence, 72 h; Potency, µM (top dose mostly 46.1 µM), actives largely listed as cytotoxic; 400,000 tested, 1.4% active; note: % is set by controls: 0 for no effect and ±100 for the full control effect; nearly all actives have a fitted effect of over 60% in size
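Using CellTiter-Glo luminescence, growth of non-resistant KB-3-1 adenocarcinoma cells is assessed 72 h after pin-tool compound addition at 37 °C. Normalized responses across the concentration series yield fitted curves.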
HT1080NT lethal – kills 2HG-producing HT-1080-NT fibrosarcoma cells; HT-1080-NT fibrosarcoma viability, CellTiter-Glo ATP luminescence, 48 h; Potency, µM (doses to about 46.1 µM), for inactives: top-dose activity, negative = less viability, actives largely listed as cytotoxic; 360,000 tested, 1.6% active;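 note: NT is the 2HG producing partner of a matched IDH1 knockdown line; 0% = DMSO-treated cells and -100% = media-only wells without cells; nearly all actives have a fitted effect of over 55% in size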
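A 48-hour cytotoxicity screen used HT-1080-NT cells plated 2 hours before compound delivery. ATP-based CellTiter-Glo luminescence measured viability, normalized to DMSO and no-cell controls.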
HT1080 IDH1KD tx – kills HT-1080 cells with IDH1 knockdown; 360,000 tested, 2% active; HT-1080 IDH1 knockdown viability, ATP luminescence, 48 h; Potency, µM (doses to about 46.1 µM), inactives show top-dose activity, negative = toxicity, hits mostly cytotoxic;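 note: 0% = DMSO wells and -100% = cell-free medium wells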
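Viability of IDH1-knockdown HT-1080 fibrosarcoma cells was assessed by CellTiter-Glo after 48 h at 37 °C with titrated compound; concentration-effect curves were classified by fit quality and response size.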
KB-V1 cytotox – kills drug-selected multidrug resistant KB-V1 cells; KB-V1 MDR cells viability, CellTiter-Glo, 72 h; Potency, µM (titrated, usually from 46.1 µM), hits mostly cytotoxic; 400,000 tested, 3.4% active; note: % is set by controls: 0 for no effect and ±100 for the full control effect; nearly all actives have a fitted effect of over 60% in size
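Potencies derive from concentration-effect curves fitted to normalized luminescence (CellTiter-Glo) of KB-V1 cells treated for 72 h at 37 degrees C in phenol-red-free DMEM containing 10% FBS.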
An asterisk follows results filed as active; i = inactive; ? = inconclusive; · = no result given; [ ] = remark or other dose. Calls come from the whole dose curve; as a rule, active = well fitted curve in the direction sought with a large enough effect; inconclusive = small, poorly fitted or top-dose-only effect, or another doubt; inactive = no such curve, though single readings can be large; an effect the other way counts as inactive or inconclusive. Potency is the fitted concentration of half-maximal effect.

SMILES | MCF10A rerep | SW480 rereplic | KB-3-1 tox | HT1080NT lethal | HT1080 IDH1KD tx | KB-V1 cytotox
CC(C)(C)C1CCC(OCC(O)CN2CCN(c3ccccc3)CC2)CC1 (stereo not given) | 21µM* | 2% | i | -19% | ? | ?
C(=N\Nc1ncnc2sc3c(c12)CCC3)/c1ccncc1 | 22% | ? | ? | ? | ? | 18µM*
CCCCCCCCN1C(=O)[C@H](CC(=O)N2CCN(C(=O)OCC)CC2)C[C@@]2(C(=O)OCC)CCCC=C12 | · | · | i | ? | ? | ?
COc1ccc(S(=O)(=O)N(C)CC(=O)Nc2c(F)cccc2F)cc1 | 8.2µM* | 18µM* | i | 4% | -1% | ?
CN(CC(=O)Nc1ccccc1C(=O)N1CCCC1)S(=O)(=O)c1ccc(Cl)cc1 | -1% | -2% | i | 8% | -1% | 7.3µM*
O=C(NC1CCCCCC1)C(Cc1ccccc1)n1cccc1 (stereo not given) | 7% | -44% | ? | 22% | -2% | i
c1ccc(-c2nc(C3CCCCC3)no2)cc1 | -2% | -2% | i | 13% | 13% | i
COc1ccc(C2Nc3ccc(NC(C)=O)cc3C(=O)N2Cc2ccccc2)cc1COc1ccc(NC(C)=O)cc1 (stereo not given) | · | · | · | 11% | 14% | ·
COC(=O)c1ccccc1NC(=O)Cc1nc(-c2ccc(OC)cc2)no1 | · | · | i | · | · | ?
O=C(CSCc1ccccc1)N1CCN(c2ccccc2)CC1 | 5% | ? | i | 5% | 10% | i
O=C(CSc1cccc[n+]1[O-])c1cc2ccccc2o1 | 19% | 13µM* | 18µM* | 7.3µM* | 16µM* | 21µM*
C=CCn1c2ccccc2c2nnc(SCC(=O)NC(C(=O)OC)C(C)C)nc21 (stereo not given) | 0% | -2% | i | -10% | -7% | 8.2µM*
COc1cc(C2c3cc4c(cc3OC(NNC(N)=O)C2C)OCO4)cc(OC)c1OC (stereo not given) | 0.73µM* | 1.3µM* | 0.52µM* | 1.3µM* | ? | 7.3µM*
COc1ccc(CN2CCN(C(=O)c3cccc(OC)c3OC)CC2)cc1OC | -1% | -3% | i | 2% | 8% | i
COc1ccc(NCC(=O)Nc2ccc(Br)cc2F)c(OC)c1 | ? | 6.5µM* | i | ? | -5% | i
CCOc1ccc2ccccc2c1/C=N\NC(=O)c1ccc([N+](=O)[O-])cc1 | 1% | 23µM* | i | -10% | -24% | i
CC(/C=C1\SC(=S)N(NC(=O)c2cccc(O)c2)C1=O)=C\c1ccccc1 | 12µM* | -5% | i | -9% | -2% | ?
CC(=O)Nc1ccccc1OCc1cc(=O)n2c3c(sc2n1)CCCC3 | · | · | i | · | · | ?
Cc1ccc(NC(=O)c2cccc(S(=O)(=O)N3CCCC3)c2)nc1 | ? | -120% | i | -15% | -13% | i
NNC(=O)c1sc2nc(N3CCOCC3)c3c(c2c1N)CCCC3 | 21µM* | 16µM* | i | -4% | -28% | i
COc1ccc(C(=O)C[n+]2ccccc2Cl)cc1 | · | · | i | · | · | i
CC1(c2ccccc2)CC(C)(C)N2C(=O)/C(=C3\SC(=S)NC3=O)c3cccc1c32 (stereo not given) | 3.3µM* | -5% | i | 8% | 8% | ?
Cc1cc(NS(=O)(=O)c2ccc(NC(=O)c3ccc([N+](=O)[O-])s3)cc2)nc(C)n1 | 18µM* | ? | ? | -18% | -30% | i
Cc1ccc(NC(=O)c2sc3nc(N4CCOCC4)c4c(c3c2N)CCCC4)cc1 | · | · | i | 0% | 0% | i

Screening data (PubChem BioAssay)
